Results taken from PubChem BioAssay AID411 (National Center for Advancing Translational Sciences (NCATS), 2006).
Out of some 72,000 compounds screened, about 1,600 (2.2%) were called active. What follows is part of a selection rich in actives, with near analogues and random picks from the rest. A number with no mark means an inactive call. Calls come from the whole dose curve; as a rule, active = well fitted inhibition curve with a large enough effect; inconclusive = small, poorly fitted or top-dose-only effect; inactive = flat fitted curve, though single readings scatter.

Target: Luciferin 4-monooxygenase (Photinus pyralis) (UniProt P08659)
Assay: qHTS Assay for Inhibitors of Firefly Luciferase; note: nearly all actives have a fitted effect of over 40% in size
Conditions: purified firefly luciferase, luminescence, 8 min; series mostly up to 57.1 µM; activity change, negative = inhibition: at the top concentration
Method in brief: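 Here, luciferase activity is measured as luminescence following an 8 min room-temperature reaction at 10 uM ATP, pH 7.2. Every library sample is titrated.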
% is set by controls: 0 for no effect and ±100 for the full control effect; potency is the fitted concentration of half-maximal effect.

Luciferin 4-monooxygenase (Photinus pyralis), sequence (P08659 whole entry, looked up): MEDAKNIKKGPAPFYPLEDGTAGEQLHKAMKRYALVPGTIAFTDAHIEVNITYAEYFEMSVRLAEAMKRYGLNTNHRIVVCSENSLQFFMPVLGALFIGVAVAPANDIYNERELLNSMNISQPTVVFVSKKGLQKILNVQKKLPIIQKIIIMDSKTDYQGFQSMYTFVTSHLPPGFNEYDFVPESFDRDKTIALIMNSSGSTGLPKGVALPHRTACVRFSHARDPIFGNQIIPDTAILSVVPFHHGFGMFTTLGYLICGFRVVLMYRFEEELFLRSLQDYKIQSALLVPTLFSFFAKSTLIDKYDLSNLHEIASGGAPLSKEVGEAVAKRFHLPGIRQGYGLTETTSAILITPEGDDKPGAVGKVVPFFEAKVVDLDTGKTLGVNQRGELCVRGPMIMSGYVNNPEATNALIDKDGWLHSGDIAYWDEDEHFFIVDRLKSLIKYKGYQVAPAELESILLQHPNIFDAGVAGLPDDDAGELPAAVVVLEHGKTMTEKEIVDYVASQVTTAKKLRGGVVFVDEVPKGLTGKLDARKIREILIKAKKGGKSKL

Structure (SMILES)	activity change, negative = inhibition	Potency
Cc1nc2ccccc2c(=O)n1CCCn1ccnc1	-1.7%	–
Cc1ccc(NC(=O)c2cc(-c3ccc(C)o3)nc3ccccc23)nc1	–	12.6 µM (active)
Cc1cc(NC(=O)c2cc(-c3cccs3)on2)nn1Cc1ccc(Cl)cc1	4.95%	–
c1c2c(cc3sc(N4CCCCC4)nc13)OCCO2	–	1.58 µM (active)
COC(=O)c1cn(-c2ccccc2)nc1-c1cccnc1	1.75%	–
Cc1ccc(S(=O)(=O)NCc2cn3ccsc3n2)c(C)c1	2.5%	–
Cc1ccc(-c2noc(-c3ccccc3C(=O)NCC3CCCO3)n2)cc1 (stereo not drawn)	–	12.6 µM (active)
Cc1nc2ccc(NC(=O)N3CCC(c4ccccc4)C3)cc2nc1C (stereo not drawn)	-3.94%	–
CCN(CC)C(=O)N1CCN(C(=O)c2ccc(C)cn2)CC1	2.24%	–
CCOC(=O)N1CCC(NC(=O)c2ccc3nc(N4CCOCC4)sc3c2)CC1	0.545%	–
CCN(CC)C(=O)CSc1nnc(-c2cccc(OC)c2)o1	-5.13%	–
Cc1cc(=O)oc(C)c1C(=O)Nc1cnc2ccccc2c1	1.01%	–
CCCn1c(SCC(=O)Nc2c(C)cccc2C)nnc1C(C)C	1.85%	–
CCOC(=O)Cc1csc(NC(=O)CSc2nc(C)cc(=O)[nH]2)n1	-4.5%	–
O=C(c1ccncc1)N1CCC2(CCCN(C(c3ccccc3)c3ccccc3)C2)CC1	-0.104% [at 11.4 µM]	–
CCn1c(SCC(=O)Nc2nc3ccc(OC)cc3s2)nnc1-c1ccoc1C	2.48%	–
Cn1cccc1Cc1nnc(SCC(=O)NCc2ccc3c(c2)OCO3)n1CCc1ccccc1	0.771%	–

Structure (SMILES)	activity change, negative = inhibition	Potency
N#CCCN(CCC#N)c1nnc(-c2ccccc2)s1	0.392% [at 25.5 µM]	–
O=C(c1csnn1)N1CCC[C@@]2(CCN(c3cccc(-c4ccccc4)c3)C2)C1	0.28% [at 11.4 µM]	–
COc1ccc(-c2cn3ccsc3n2)cc1	–	3.98 µM (active)
COc1ccc(-n2c(C)cc(C(=O)CSc3nnc(-c4cccs4)o3)c2C)cc1	0.123%	–
CSc1nnc2c(n1)OC(c1cn(C)c3ccccc13)N(C(C)=O)c1ccccc1-2 (stereo not drawn)	1.54%	–
COc1ccc(-c2nnc(SCC(=O)c3cccs3)o2)c(OC)c1	–	12.6 µM (active)
COc1cccc(OCC(=O)Nc2ccccc2C(N)=O)c1	–	6.31 µM (active)
O=C(Nc1cnccn1)c1cccnc1	0.489%	–
Cc1cc2nc(-c3ccc(NC(=O)c4cccnc4)cc3)oc2cc1C	–	12.6 µM (active)
CC[C@H](c1ccccc1)c1cc(C(C)(C)C)cc(C(C)(C)C)c1O	2.75% [at 11.4 µM]	–
COc1cccc(-c2nc(S(=O)(=O)c3ccccc3)c(N3CCOCC3)o2)c1	0.874%	–
COc1ccc(CCn2c(NCCCN3CCOCC3)nc3c2c(=O)[nH]c(=O)n3C)cc1	-0.55%	–
CN(C(=O)c1ccccn1)c1nnc(-c2ccccn2)s1	–	10 µM (active)
O=C(NCc1cn2ccsc2n1)Nc1ccc(Cl)cc1	0.782%	–
O=C(C1CCN(S(=O)(=O)Cc2ccccc2)CC1)N1CCCc2ccccc21	0.549%	–
CCc1ccccc1NC1c2ccccc2C(=O)N1c1cccnc1 (stereo not drawn)	4.17%	–
